# Assay results: PubChem BioAssay (Tox21)
# Results filed as inconclusive are left out. The source made the active and inactive calls. Calls come from the whole dose curve.
# Test: qHTS assay to identify small molecule agonists of the NFkB signaling pathway - cell viability counter screen (AID 1159515); note: nearly all actives have a fitted effect of over 55% in size
# Conditions: NFkB-bla ME-180 viability, CellTiter-Glo luminescence, 5 h; series mostly up to 61 µM; activity, negative = cytotoxic: at the top concentration
# Description: National Center for Advancing Translational Sciences [NCATS]
# NIH Chemical Genomics Center [NCGC]
# U.S. Environmental Protection Agency [EPA]
# National Institutes of Environmental Health Sciences [NIEHS]
# National Toxicology Program [NTP]
# U.S. Food and Drug Administration [FDA]
# Transcription factors and their stimulated target gene expression play pivotal roles across many cellular processes including responses to environmental stimuli. Proper regulation of associated pathways is critical to maintain cell health and function. Constitutive activation of transcription factor pathways has been implicated in tumors as it may block cellular functions such as apoptosis and lead to invasion and metastasis. One important transcription factor that stimulates gene expression in response to cytokines, UV radiation, and other stimuli is nuclear factor-kappa B (NFkB). To measure activation of the NFkB pathway, the CellSensor NFkB-bla ME-180 cell line (Life Technologies, Carlsbad, CA) that stably expresses beta-lactamase reporter gene under the regulation of a NF-kB response element was used. This assay allows measurement of the NFkB pathway activity induced by compounds in a ME-180 cell line. This system quantitates NF-kB activity using a FRET-based assay system where beta-lactamase expression disrupts FRET, allowing for fluorescent measurement of activity. This cell line has been used to screen the Tox21 10K compound library and to identify compounds that induce the NFkB pathway activity. The cytotoxicity of the Tox21 compound library against the NFkB-bla ME-180 cell line was tested in parallel by measuring cell viability using the CellTiter-Glo assay in the same wells.
# Tox21 Assay Protocol Summary:
# NFkB-bla ME-180 cells were dispensed at 2,000 cells/6 uL of assay medium per well into black wall/clear-bottom 1536-well plates using a Multidrop Combi (ThermoFisher Scientific, Waltham, MA) dispenser. After the assay plates were incubated at 37 C and 5% CO2 for an overnight, 23 nL of compounds dissolved in DMSO, positive controls or DMSO only was transferred to the assay plate by a Pintool station (Kalypsys, San Diego, CA). The assay plates were incubated at 37 C and 5% CO2 for 5 hr. One uL of LiveBLAzer B/G FRET substrate (Life Technologies) was added using a Flying Reagent Dispenser (Aurora Discovery, San Diego, CA) and the plates were incubated at room temperature for 1.5 hr. Fluorescence intensity (405 nm excitation, 460 nm and 530 nm emissions) was measured using an Envision plate reader (PerkinElmer, Shelton, CT). For cytotoxicity, 3 ul/well of CellTiter-Glo reagent was added into the assay plates using an FRD. After 30 min incubation at room temperature, the luminescence intensity was measured using a ViewLux plate reader (PerkinElmer).
# % is set by controls: 0 for no effect and ±100 for the full control effect; potency is the fitted concentration of half-maximal effect.
Compound,"activity, negative = cytotoxic",Potency
C#Cc1ccc(-c2ccccc2F)cc1,4.38% (inactive),
O=C(O)Cc1ccccc1Nc1c(Cl)cccc1Cl,2.88% (inactive),
CC(C)CCCCCOC(=O)CCS,-1.2% (inactive),
CCCNCCC,2.74% [at 78.8 µM] (inactive),
Nc1ccc(C(=O)O)c(O)c1,-2.35% (inactive),
CCN(CC)C(=O)c1cc(S(=O)(=O)Cc2ccccc2)c(N2CCC(c3ccccc3)CC2)cc1N(CC)CCN(C)C,,21.6 µM (active)
COc1cccc2c1C(=O)c1c(O)c3c(c(O)c1C2=O)C[C@@](O)(C(C)=O)C[C@@H]3O[C@H]1C[C@H](N)[C@H](O)[C@H](C)O1,-14% [at 78.8 µM] (inactive),
O=C1CCCCCCCCCCCCCCCO1,3.77% (inactive),
C#C[C@]1(OC(C)=O)CC[C@H]2[C@@H]3CCC4=C/C(=N/O)CC[C@@H]4[C@H]3CC[C@@]21CC,-19.9% (inactive),
[Cu+],-12.2% (inactive),
CC[C@H](C)COC(=O)/C=C/c1ccc(N=Cc2ccc(OC)cc2)cc1,-16.9% (inactive),
CCO[C@@H]1O[C@H](C(COCc2ccccc2)OCc2ccccc2)[C@H](OCc2ccccc2)[C@H]1O (stereo not given in full),,21.3 µM (active)
COc1cc2nc(N3CCN(C(=O)c4ccco4)CC3)nc(N)c2cc1OC,-10.9% [at 28.5 µM] (inactive),
Cc1ccc(O)c(N)c1,-4.96% (inactive),
CCCCC/C=C\C/C=C\CCCCCCCC(=O)O,-7.48% (inactive),
[Cl][Pt-2]([Cl])([Cl])[Cl],-3.34% [at 78.8 µM] (inactive),
O=c1oc2cc(O)ccc2c2oc3cc(O)ccc3c12,-4.97% (inactive),
CCCCCCCC/C=C\CCCCCCCCN,-9.84% (inactive),
CC1(C)CCC[C@]2(C)[C@H]3CC(=O)O[C@]3(C)CC[C@@H]12,-18% (inactive),
CN1CCCCC1CCN1c2ccccc2Sc2ccc(S(C)=O)cc21 (stereo not given),-15.9% (inactive),

Compound,"activity, negative = cytotoxic",Potency
Sc1nc2ccccc2s1,-0.593% (inactive),
CC(C)(C)c1ccc(C(O)CCCN2CCC(C(O)(c3ccccc3)c3ccccc3)CC2)cc1 (stereo not given),,21.3 µM (active)
CCCCN(CCCC)CC(O)c1cc(Cl)cc2c1-c1ccc(Cl)cc1/C2=C/c1ccc(Cl)cc1 (stereo not given),-18.7% (inactive),
CCCCOC(=O)CC,6.13% (inactive),
OCCN1CCN(CCCN2c3ccccc3Sc3ccc(C(F)(F)F)cc32)CC1,-12.4% (inactive),
CC(C)=CCC1=C(O)c2ccccc2C(=O)C1=O,-4.71% (inactive),
COc1cc(S(=O)(=O)O)c(C)cc1N=Nc1c(O)ccc2cc(S(=O)(=O)O)ccc12,-0.847% (inactive),
CN1CCN(Cc2cc(-c3ccc4[nH]c(=O)oc4c3)co2)[C@@H](c2ccc(F)cc2)C1,-1.77% (inactive),
O=C1c2ccccc2C(=O)N1SC1CCCCC1,-6.82% (inactive),
CCCC[P+](C)(CCCC)CCCC,-4.84% [at 78.8 µM] (inactive),
CC1=CCC(=C(C)C)CC1,-0.489% (inactive),
CC(=O)c1ccc(C(C)=O)cc1,-15.3% [at 78.8 µM] (inactive),
CCC(CC)C(C)CCOC(C)=O (stereo not given),-2.77% (inactive),
O=[N+]([O-])c1ccc(F)c(Cl)c1,1.34% (inactive),
O=C(O)CCN(C1(C(=O)NO)CCCC1)S(=O)(=O)c1ccc(Oc2ccc(F)cc2)cc1,8.67% (inactive),
Cc1cc(C(C)(C)C)cc(C)c1CC1=NCCN1,-2.22% (inactive),
O=C(/C=C/c1ccc(O)c(O)c1)O[C@@H](C(=O)O)[C@@H](OC(=O)/C=C/c1ccc(O)c(O)c1)C(=O)O,-0.0056% (inactive),
CC(=O)[C@H]1CC[C@H]2[C@@H]3CCC4=CC(=O)CC[C@]4(C)[C@H]3CC[C@]12C,-5.43% (inactive),
CCCCCCCCCCC[C@@H](C[C@@H]1OC(=O)[C@H]1CCCCCC)OC(=O)[C@H](CC(C)C)NC=O,-17.5% (inactive),
COc1cccc(OC)c1C(=O)O,-1.6% (inactive),
